p53ts 39C kill: cytotoxicity in p53ts cells at nonpermissive temperature; 130,000 tested, 1.5% active; Potency, µM (top dose mostly 46.1 µM), usual class: cytotoxic; H1299-p53A138V viability at 39C, ATP luminescence, 24 h; further: nearly all actives have a fitted effect of over 55% in size
p53ts 32C tox: p53ts cell cytotoxicity, permissive temperature; H1299-p53A138V at 32C, ATP luminescence viability, 24 h; Potency, µM (highest dose often 46.1 µM), hits mostly cytotoxic; 130,000 tested, 0.93% active; AID 924; further: nearly all actives have a fitted effect of over 55% in size
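H1299-p53 A138V cells (temperature-sensitive p53) exposed 24 h to up to 46 uM compound at 32C, where p53 is wild-type in conformation. Viability read as ATP luminescence and normalised to DMSO and 100 uM tamoxifen. AC50 fitted with the Hill equation.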
Luciferase inh: inhibitors of firefly luciferase. P08659. purified firefly luciferase, luminescence, 8 min. Potency, µM (series often up to 57.1 µM), most hits filed as inhibitors. 72,000 tested, 2.2% active. AID 411; further: nearly all actives have a fitted effect of over 40% in size
Target sequence (P08659 whole entry, looked up): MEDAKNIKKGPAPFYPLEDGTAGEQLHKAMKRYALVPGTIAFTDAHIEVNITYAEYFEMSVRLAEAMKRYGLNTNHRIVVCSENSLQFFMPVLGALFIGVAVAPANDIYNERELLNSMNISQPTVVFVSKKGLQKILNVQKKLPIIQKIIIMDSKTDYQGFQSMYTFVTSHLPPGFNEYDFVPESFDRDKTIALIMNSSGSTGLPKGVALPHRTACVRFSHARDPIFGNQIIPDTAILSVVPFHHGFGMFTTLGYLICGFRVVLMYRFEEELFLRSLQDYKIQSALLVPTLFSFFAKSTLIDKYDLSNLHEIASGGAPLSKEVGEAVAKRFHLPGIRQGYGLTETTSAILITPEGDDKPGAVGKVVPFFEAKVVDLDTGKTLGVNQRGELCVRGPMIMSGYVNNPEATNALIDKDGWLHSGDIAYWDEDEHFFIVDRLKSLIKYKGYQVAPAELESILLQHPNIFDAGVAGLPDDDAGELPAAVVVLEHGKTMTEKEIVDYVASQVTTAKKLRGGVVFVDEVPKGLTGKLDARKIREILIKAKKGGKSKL
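Luminescence read-out after 8 min at room temperature; enzyme reaction used luciferin plus 10 uM ATP (linear range) in imidazole buffer pH 7.2 with KCl, MgCl2, Tween 20 and BSA. Each sample was run as a titration.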
A number is an active result; ! = not confirmed by another sample; [ ] = remark or other dose. Sampled rows, rich in hits. Any-hit rate of the full collection: about 2.6%. The call rests on the fitted dose curve; in most records, active means well fitted curve in the direction sought with a large enough effect; inconclusive means small, poorly fitted or top-dose-only effect, or another doubt; inactive means no such curve, though single readings can be large; an effect the other way counts as inactive or inconclusive.

What do the screens show for `COc1ccc(-n2c(=O)c(CCc3ccccc3)nc3cnc(OC)nc32)cc1`?
p53ts 39C kill: inactive; p53ts 32C tox: inactive; Luciferase inh: inactive[11.4 µM]

How did NC(=NCc1ccc(Cl)c(Cl)c1)NC(=O)c1nc(Cl)c(N)nc1N do in these assays?
p53ts 39C kill: 13µM; p53ts 32C tox: 13µM; Luciferase inh: inactive

Results for CCCOc1ccccc1NC(=O)c1ccc(N)cc1 ?
p53ts 39C kill: inactive; p53ts 32C tox: inactive; Luciferase inh: inactive

What do the screens show for `Cc1ccc2nc(-c3cccc(NC(=O)c4ccco4)c3)[nH]c2c1`?
p53ts 39C kill: inconclusive; p53ts 32C tox: inconclusive; Luciferase inh: 10µM

Results for O[C@H](C[C@@H]1CCCCN1)c1ccc2c(c1)oc1ccccc12 ?
p53ts 39C kill: inactive[9.22 µM]; p53ts 32C tox: inactive[9.22 µM]; Luciferase inh: inactive[11.4 µM]

What do the screens show for `CCC(C)C(=O)N1CCc2cc(-c3csc(N)n3)ccc21` (centres undefined)?
p53ts 39C kill: 13µM; p53ts 32C tox: 10µM; Luciferase inh: 10µM

What do the screens show for `O=C(CCC1N=C2c3ccccc3N=C(SCc3ccc(Cl)cc3)N2C1=O)N1CCN(c2ccccc2)CC1` (centres undefined)?
p53ts 39C kill: inactive; p53ts 32C tox: inactive

How did Cc1ccc(Cl)cc1NC(=O)Cn1cc(S(=O)(=O)Cc2ccccc2Cl)c2ccccc21 do in these assays?
p53ts 32C tox: inactive

Results for CO[C@@H](NC(N)=O)C(=O)O ?
p53ts 39C kill: inactive[9.22 µM]; p53ts 32C tox: inactive[9.22 µM]; Luciferase inh: inactive[11.4 µM]

What do the screens show for `Cc1ccc(C2CC(=O)N(Cc3ccc(F)cc3)c3c2c(C)nn3-c2nc(C)cc(C)n2)cc1` (centres undefined)?
p53ts 39C kill: inactive; p53ts 32C tox: inactive

What do the screens show for `CN(C)CCCN1c2ccccc2Sc2ccc3ccccc3c21`?
p53ts 39C kill: inactive[9.22 µM]; p53ts 32C tox: inactive[9.22 µM]; Luciferase inh: inactive[11.4 µM]

What do the screens show for `O=C(Cn1c(=O)n(-c2ccccc2)c(=O)c2c3c(sc21)CCCC3)Nc1ccc(F)cc1F`?
p53ts 39C kill: inactive; p53ts 32C tox: inactive

How did CCOC(=O)c1cnn(-c2ccc(C(=O)Nc3cc(OC)c(OC)c(OC)c3)cc2)c1N do in these assays?
p53ts 39C kill: inactive; p53ts 32C tox: inactive

Results for COc1ccc(OC)c(S(=O)(=O)Nc2cccc(-c3ccc(N4CCCCC4)nn3)c2)c1 ?
p53ts 39C kill: inconclusive; p53ts 32C tox: inactive

Results for Clc1ccc(OCc2nc(-c3ccccn3)no2)c(Br)c1 ?
p53ts 39C kill: 13µM; p53ts 32C tox: 13µM; Luciferase inh: 2.5µM

How did Nc1cc(C(=O)O)c(O)c(S(=O)(=O)O)c1 do in these assays?
p53ts 39C kill: inactive; p53ts 32C tox: inactive[1.84 µM]

How did CC(=O)Nc1cc(OC(C)=O)c2nonc2c1OC(C)=O do in these assays?
p53ts 39C kill: 7.9µM; p53ts 32C tox: 3.2µM; Luciferase inh: inactive

How did CN(C)CCCN1c2ccccc2Sc2ccc(Cl)cc21 do in these assays?
p53ts 39C kill: 10µM!; p53ts 32C tox: inconclusive; Luciferase inh: inactive

What do the screens show for `CCc1ccc(CNC(=O)CCc2c(C)nn(-c3ccc(N4CCCC4)nn3)c2C)cc1`?
p53ts 39C kill: inactive; p53ts 32C tox: inactive

Results for Cc1ccc(N2C(=O)c3ccccc3C2O)nc1 (centres undefined) ?
p53ts 39C kill: 5µM; p53ts 32C tox: 4µM; Luciferase inh: 6.3µM

How did OCCN1CCN(CCCN2c3ccccc3Sc3ccc(Cl)cc32)CC1 do in these assays?
p53ts 39C kill: 10µM!; p53ts 32C tox: 16µM!; Luciferase inh: inactive

Results for COc1ccc(CNC(=O)c2ccc(SC)cc2OC)cc1 ?
p53ts 39C kill: inactive

What do the screens show for `Cc1ccc(Cl)cc1Nc1nn2c(=O)c3ccc(C(=O)NCc4ccc(F)cc4)cc3nc2s1`?
p53ts 39C kill: 12.6µM; p53ts 32C tox: inactive

Results for CCC(C)C(NC)C(=O)O (centres undefined) ?
p53ts 39C kill: inactive; p53ts 32C tox: inactive

Results for O=C(c1ccc(C(F)(F)F)cc1)N1CCC(c2noc(-c3ccc(S(=O)(=O)N4CCCC4)cc3)n2)CC1 ?
p53ts 39C kill: inactive; p53ts 32C tox: inactive

What do the screens show for `CCn1c(=O)cc(C(=O)OC)sc1=Nc1ccc(F)c(F)c1`?
p53ts 39C kill: inactive; p53ts 32C tox: 20µM; Luciferase inh: inactive

What do the screens show for `CCc1ccccc1NC(=O)Cn1ccn(-c2cc(C)cc(C)c2)c(=O)c1=O`?
p53ts 39C kill: inactive; p53ts 32C tox: inactive

How did COc1ccc(CC(=O)N2CCc3cc(OC)c(OC)cc3C2COc2cc(C)cc(C)c2)cc1OC (centres undefined) do in these assays?
p53ts 39C kill: inactive; p53ts 32C tox: inactive

How did Cc1cccc(OC(=O)CSc2nnc(-c3ccc4c(c3)OCO4)o2)c1C do in these assays?
p53ts 39C kill: inactive; p53ts 32C tox: inactive

How did O=C(Nc1ccc2c(c1)nc1n2CCN(C2CCCCC2)C1)c1ccco1 do in these assays?
p53ts 39C kill: inactive; p53ts 32C tox: inactive; Luciferase inh: inactive

Compound activity (PubChem)
